Measured values as given in PubChem BioAssay AID1159580 (chemical genetic matrix, 2015).
Values joined by “and” are separate entries in the source; they are usually repeats but may differ in a detail not shown here. Equal entries are not always repeated. Hit rate of the full screen: of about 5,500 compounds, about 2,000 (36%) were called active. Roughly 18% stayed inconclusive and do not appear here. Rule as the data show it: active = normalized growth mostly below about 0.91 (no sharp cut-off); inconclusive = no clear call, values can overlap the other calls; inactive = mostly above about 0.92. The list shows a part of the results.

Test: chemical genetic growth profiling, strain panel (AID 1159580);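 also: tested at 20 µM; growth read once vehicle control cultures reached saturation at 30 °C; 1 = growth at the plate median or of vehicle wells; lower values mean less growth of the strain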
Conditions: S. cerevisiae deletion strains, growth OD

Measured: normalized growth

C[C@@H]1CC[C@@]23CCC4(C)[C@@](C=CC5[C@@]6(C)CC[C@H](O)C(C)(C)C6CC[C@]54C)(OC2=O)C3[C@H]1C (some centres not stated)
active: locus YBR279W, strain paf1, stronger effect = lower value 1.09 [resistant] | locus YDR137W, strain rgp1, stronger effect = lower value 1.16 [resistant] | locus YER016W, strain bim1, stronger effect = lower value 1.17 [resistant] | locus YHR094C, strain hxt1, stronger effect = lower value 1.14 [resistant] | locus YIR030C, strain dcg1, stronger effect = lower value 1.18 [resistant]
inactive: locus YAL021C, strain ccr4, stronger effect = lower value 0.999 | locus YAL026C, strain drs2, stronger effect = lower value 1.01 | locus YAL030W, strain snc1, stronger effect = lower value 1 | locus YBL061C, strain skt5, stronger effect = lower value 1.06 | locus YBR009C, strain hhf1, stronger effect = lower value 1 | locus YBR021W, strain FUR4, stronger effect = lower value 0.999 | locus YBR023C, strain chs3, stronger effect = lower value 1.02 | locus YBR171W, strain sec66, stronger effect = lower value 1 | locus YBR229C, strain ROT2, stronger effect = lower value 1 | locus YBR231C, strain swc5, stronger effect = lower value 1.09 | locus YCL011C, strain gbp2, stronger effect = lower value 1 | locus YCL016C, strain dcc1, stronger effect = lower value 1.08 | locus YCL029C, strain bik1, stronger effect = lower value 1.02 | locus YCL061C, strain MRC1, stronger effect = lower value 0.991 | locus YCL069W, strain vba3, stronger effect = lower value 1.01 | locus YCR088W, strain abp1, stronger effect = lower value 1 | locus YDL005C, strain med2, stronger effect = lower value 1.01 | locus YDL035C, strain GPR1, stronger effect = lower value 1 | locus YDL040C, strain nat1, stronger effect = lower value 1.06 | locus YDL074C, strain BRE1, stronger effect = lower value 1.04 | locus YDL101C, strain DUN1, stronger effect = lower value 1.02 | locus YDL134C, strain PPH21, stronger effect = lower value 1.03 | locus YDL185W, strain tfp1, stronger effect = lower value 1.01 | locus YDL192W, strain arf1, stronger effect = lower value 1.05 | locus YDR001C, strain nth1, stronger effect = lower value 1.01 | locus YDR069C, strain doa4, stronger effect = lower value 0.985 | locus YDR101C, strain arx1, stronger effect = lower value 1.03 | locus YDR159W, strain sac3, stronger effect = lower value 1.1 | locus YDR162C, strain NBP2, stronger effect = lower value 1.04 | locus YDR195W, strain ref2 0.955 | locus YDR297W, strain sur2, stronger effect = lower value 1 | locus YDR318W, strain mcm21, stronger effect = lower value 1.01 | locus YDR334W, strain swr1, stronger effect = lower value 1 | locus YDR335W, strain msn5, stronger effect = lower value 1.01 | locus YDR388W, stronger effect = lower value 1.01 | locus YDR392W, strain spt3, stronger effect = lower value 1.02 | locus YDR502C, strain sam2, stronger effect = lower value 1 | locus YEL003W, strain gim4, stronger effect = lower value 0.99 | locus YEL037C, strain rad23, stronger effect = lower value 1.04 | locus YEL061C, strain CIN8 (second series), stronger effect = lower value 1 | locus YEL061C, strain CIN8, stronger effect = lower value 1.02 | locus YER015W, strain faa2, stronger effect = lower value 1 | locus YER110C, stronger effect = lower value 0.995 | locus YER111C, strain swi4, stronger effect = lower value 1.04 | locus YER155C, strain BEM2 (second series), stronger effect = lower value 0.967 | locus YER155C, strain BEM2, stronger effect = lower value 1.03 | locus YER167W, strain BCK2, stronger effect = lower value 1.01 | locus YFR010W, strain ubp6, stronger effect = lower value 1.02 | locus YGL078C, strain dbp3, stronger effect = lower value 1 | locus YGL086W, strain mad1, stronger effect = lower value 1.02 | locus YGL167C, strain pmr1, stronger effect = lower value 1.02 | locus YGL173C, strain kem1, stronger effect = lower value 0.991 | locus YGL227W, strain vid30, stronger effect = lower value 1 | locus YGL240W, strain doc1, stronger effect = lower value 0.99 | locus YGL248W, strain PDE1, stronger effect = lower value 1.03 | locus YGL253W, strain hxk2, stronger effect = lower value 1.03 | locus YGR078C, strain PAC10, stronger effect = lower value 1.03 | locus YGR135W, strain pre9, stronger effect = lower value 0.993 | locus YGR229C, strain SMI1, stronger effect = lower value 1.08 | locus YGR252W, strain gcn5, stronger effect = lower value 1.07 | locus YHR013C, strain ard1, stronger effect = lower value 1.06 | locus YHR027C, strain rpn1, stronger effect = lower value 1.01 | locus YHR030C, strain SLT2, stronger effect = lower value 1.03 and 1.01 | locus YHR079C, strain IRE1 (second series), stronger effect = lower value 0.998 | locus YHR079C, strain IRE1, stronger effect = lower value 0.999 | locus YHR129C, strain ARP1, stronger effect = lower value 1.03 | locus YHR142W, strain chs7, stronger effect = lower value 1.06 | locus YHR200W, strain rpn10, stronger effect = lower value 0.988 | locus YIL066C, strain RNR3, stronger effect = lower value 1.04 | locus YIL073C, strain SPO22, stronger effect = lower value 1.05 | locus YIL125W, strain kgd1, stronger effect = lower value 0.992 | locus YJL092W, strain hpr5, stronger effect = lower value 1.01 | locus YJL095W, strain BCK1 (second series), stronger effect = lower value 1.03 | locus YJL095W, strain BCK1, stronger effect = lower value 1.06 and 1.01 | locus YJL115W, strain asf1, stronger effect = lower value 1.03 | locus YJL129C, strain trk1, stronger effect = lower value 1.03 | locus YJL134W, strain LCB3, stronger effect = lower value 1.02 | locus YJL154C, strain vps35, stronger effect = lower value 1 | locus YJL164C, strain tpk1, stronger effect = lower value 1.01 | locus YJL166W, strain qcr8, stronger effect = lower value 1.01 | locus YJL187C, strain SWE1 (second series), stronger effect = lower value 1.01 | locus YJL187C, strain SWE1, stronger effect = lower value 0.996
